Assay results from PubChem BioAssay AID1981 (Southern Research Specialized Biocontainment Screening …, 2009).
Among all 2,200 compounds or so, about 480 (22%) were called active. The rule behind the calls is not given here. Not all results are given here. Measured potencies and affinities stand elsewhere.

Test: S. Typhimurium GFP fluorescence modified counterscreen for PhoP regulon inhibitor project dose response (AID 1981)
Conditions: 4 h; series mostly up to 150 µM

Row | Compound | outcome
1 | NC(CSC12CC3CC(CC(C3)C1)C2)C(=O)O (stereo unspecified) | inactive
2 | Cn1c(CN2CCCCC2)nc2cc(NS(=O)(=O)c3ccc(Cl)cc3)ccc21 | inactive
3 | COc1ccc2c(c1)[nH]c1c(N3CCN(Cc4ccc5c(c4)OCO5)CC3)ncnc12 | inactive
4 | O=C(NCCNc1ccc([N+](=O)[O-])cc1C(F)(F)F)c1ccc(F)cc1 | inactive
5 | COCCNS(=O)(=O)c1cccn1-c1ncc(C(F)(F)F)cc1Cl | inactive
6 | CCCCn1c(SCC(=O)Nc2nnc(CC)s2)nc2c1c(=O)n(C)c(=O)n2C | inactive
7 | CCn1nc(C(=O)NCc2ccco2)c(Cl)c1Cl | inactive
8 | CCOC(=O)CSc1n[nH]c(NC(=O)c2cccc(C)c2)n1 | inactive
9 | Cc1cccc(C(=O)NC(=S)Nc2ccc(N3CCOCC3)cc2)c1 | inactive
10 | Cc1cc(C)c2nc(NNC(=O)c3ccc(S(=O)(=O)N4CCc5ccccc5C4)cc3)sc2c1 | inactive
11 | O=C(O)CCCCCN1C(=O)c2ccc(C(=O)O)cc2C1=O | inactive
12 | O=C(/C=C/c1ccccc1Cl)c1ccccc(=O)c1O | inactive
13 | Cc1ccc(NC(=O)c2ccccc2)s1 | inactive
14 | CC1=C(C(=O)Nc2cccnc2)C(c2ccccn2)n2nnnc2N1 (stereo unspecified) | inactive
15 | Cc1cccnc1NC(=O)CCCN1C(=O)c2ccccc2C1=O | inactive
16 | CC(=O)c1cccc(NC(=O)Nc2cccs2)c1 | inactive
17 | CC1(C)CC(=O)C=C(Nc2ccccc2NC(=O)c2cnccn2)C1 | inactive
18 | COc1ccc(N2CCN(C(=O)Nc3ccc(S(=O)(=O)N(C)C)cc3)CC2)cc1 | inactive
19 | Cc1ccc(S(=O)(=O)N(CC(=O)N=Nc2c(O)[nH]c3ccccc23)c2ccc(C)c(C)c2)cc1 | inactive
20 | NC(N)=Nc1nc(C2COc3ccccc3O2)cs1 (stereo unspecified) | inactive
21 | O=C(CSCc1nc2ccccc2[nH]1)Nc1ccc2ccccc2c1 | inactive
22 | COc1cc(CNCc2ccccn2)ccc1OCC(=O)NC(C)(C)C | inactive
23 | O=S(=O)(/N=C(/Nc1cccc2ccccc12)c1ccccc1)c1cccs1 | inactive
24 | FC(F)(F)COc1nc(OCC(F)(F)F)nc(N2CCN(c3ccccc3)CC2)n1 | inactive

Row | Compound | outcome
25 | COc1cccc(C2CC(=O)Nc3cc(OC)c(OC)c(OC)c32)c1OC (stereo unspecified) | inactive
26 | COCCn1c(-c2ccccc2F)n[nH]c1=S | inactive
27 | COc1ccc(C(=O)NCCC2=CCCCC2)cc1OC | inactive
28 | C1=C(CCNc2ncnc3c2[nH]c2ccccc23)CCCC1 | inactive
29 | O=C(NC1CCCCC1)n1c(=O)oc2ccc(Cl)cc21 | inactive
30 | COc1ccc(C2C(C(=O)c3cccs3)=C(O)C(=O)N2c2nnc(C)s2)cc1OC (stereo unspecified) | inactive
31 | Nc1ccc2c(c1)C(=O)N(CC1CCCO1)C2=O (stereo unspecified) | inactive
32 | Cc1cccc(Nc2c3c(nc4ccccc24)CCC3)c1 | inactive
33 | Oc1cccc(Nc2c3ccccc3nc3ccccc23)c1 | inactive
34 | Cc1cccc(Nc2nc(N)nc(CN3CCN(c4ccccc4)CC3)n2)c1 | inactive
35 | CCc1ccc(Nc2nc(N)nc(CSc3nc4ccccc4s3)n2)cc1 | inactive
36 | CCOc1ccc(Nc2nc(NCCN3CCOCC3)nc(OC)n2)cc1 | inactive
37 | c1ccc(CNc2c3c(nc4ccccc24)CCC3)cc1 | inactive
38 | CCOC(=O)c1cnc2ccccc2c1Nc1ccc2c(c1)OCCO2 | inactive
39 | Cc1cccc(N2CCc3c2nc2ccccc2c3N)c1 | inactive
40 | CC1(C)CC(=O)C(C=Nc2ccc(Cl)cn2)=C(O)C1 | inactive
41 | Cc1cc(C)n(-c2ccc(C(=O)OCC(=O)Nc3ccc([N+](=O)[O-])cc3)cc2)n1 | inactive
42 | O=C(NCCc1ccc(Cl)cc1)/C(=C/c1cccnc1)NC(=O)c1ccccc1 | inactive
43 | S=C(NCc1cccnc1)Nc1cccc(Cl)c1 | inactive
44 | CCOc1ccc(S(=O)(=O)Nc2ccc(C(=O)N/N=C/c3c(C)nn(-c4ccccc4)c3N3CCCC3)cc2)cc1 | inactive
45 | Cc1cccc(NC(=O)Cn2c(/C=C/c3ccccc3)nc3ccccc32)c1 | inactive
46 | CC1CCCCN1Cc1cnc(Cl)s1 (stereo unspecified) | inactive
47 | Cc1ccc2nc(Cc3ccc(N)cc3)[nH]c2c1 | inactive
48 | Cc1ccc(-c2csc(N=C(N)N)n2)c(C)c1 | inactive

Row | Compound | outcome
49 | Cc1ccc(-c2nc3ccccc3s2)cc1S(=O)(=O)N1CCCC1 | inactive
50 | Cn1c(SCC(=O)N2c3ccccc3CCc3ccccc32)nnc1-c1cc2ccccc2cc1O | inactive
51 | O=S(=O)(NC1=NCCCCC1)c1cccs1 | inactive
52 | Cc1ccc(NC(=O)C2CC(=O)NC(N3CCCCC3)=N2)cc1Cl (stereo unspecified) | inactive
53 | Cc1nn(CCOc2ccccc2)c(=O)n1-c1ccc(F)cc1 | inactive
54 | CC(Cc1ccccc1Sc1ccccc1O)N(C)C (stereo unspecified) | inactive
55 | CC(CCc1ccccc1)NC(=O)c1ccccc1 (stereo unspecified) | inactive
56 | CC(C)CCn1c(SCC(=O)N2CC(=O)Nc3ccccc32)nc2scc(-c3cccs3)c2c1=O | inactive
57 | O=C(O)C1(P(=O)(c2ccccc2)c2ccccc2)CCC1 | inactive
58 | N#Cc1c(-c2ccccc2)ccn(Cc2cccc(Cl)c2)c1=O | inactive
59 | COc1ccc(-c2nc3ncccc3n2O)cc1 | inactive
60 | Nc1ccccc1NC1=CC(=O)CC(c2ccco2)C1 (stereo unspecified) | inactive
61 | CCn1cc(C(=O)O)c(=O)c2cnc(N3CCN(C(=S)NC(=O)c4ccc(Cl)cc4)CC3)nc21 | inactive
62 | CCn1cc(C(=O)OCC(=O)Nc2ccc(S(=O)(=O)N3CCCC3)cc2)c(=O)c2ccc(C)nc21 | inactive
63 | COc1ccccc1N1CCN(C(=O)CSc2nc3ccccc3o2)CC1 | inactive
64 | O=C(O)Cn1cc(C(=O)c2ccco2)c2ccccc21 | inactive
65 | O=S(=O)(c1ccc(S(=O)(=O)N2CCN(C/C=C/c3ccccc3)CC2)cc1)N1CCCC1 | inactive
66 | NS(=O)(=O)c1ccc(Nc2nc(-c3ccc(O)cc3)cs2)cc1 | inactive
67 | Fc1cccc(NCc2cn3ccccc3n2)c1 | inactive
68 | CNc1nnc(-c2cccc(N(C)C)c2)s1 | inactive
69 | COC(=O)c1c(C)[nH]c(C(C)=O)c1C | inactive
70 | COc1ccc2c(c1)C1C=CCC1C(c1cc3c(cc1Br)OCO3)N2 (stereo unspecified) | inactive
71 | COc1ccc(C(=O)N2CCc3cc(OC)c(OC)cc3C2)cc1OC | inactive
72 | COc1ccc(S(=O)(=O)N2CCN(Cc3ccccc3)CC2)cc1 | inactive

Row | Compound | outcome
73 | COc1ccc(C(=O)On2c(-c3ccc(Br)cc3)nc3ccccc3c2=O)cc1 | inactive
74 | COc1cccc(/C=N/n2c(C)nc3ccccc32)c1OC | inactive
75 | COc1ccc2c(c1)nc(N)n2Cc1ccccc1 | inactive
76 | CCCCn1c(N)nc2ccccc21 | inactive
77 | CCCn1c(N)nc2ccccc21 | inactive
78 | CSc1nc2ccccc2n1Cc1cccc(F)c1 | inactive
79 | CCOc1cc(S(=O)(=O)N2CCN(CC)CC2)ccc1Cl | inactive
80 | CC(C)Cn1cnc2sc3c(c2c1=N)CCCC3 | inactive
81 | CCn1c(C)cc(=S)c2ccccc21 | inactive
82 | CC(C)(C)C1CCC2(CC1)Nc1cccc3cccc(c13)N2 | inactive
83 | Cc1ccc(C(=O)CSc2ncnc3sc4c(c23)CCCC4)cc1 | inactive
84 | c1ccc(Cn2nnc3c(NCc4ccc5c(c4)OCO5)nc(C4CC4)nc32)cc1 | inactive
85 | CCC(CC)C(=O)N1c2ccc(F)cc2CCC1C (stereo unspecified) | inactive
86 | Cc1nc(N2CCN(Cc3ccccc3)CC2)nc2c1C(=O)CC(C)C2 (stereo unspecified) | inactive
87 | Cc1cc(/C=N/NC(N)=S)c(C)n1-c1ccc(Cl)c(Cl)c1 | inactive
88 | Cn1cccc1CC(=O)N/N=C/C(Cl)=C/c1ccccc1 | inactive
89 | CSc1ccc2c(c1)C(N1CCN(C)CC1)Cc1ccccc1S2 (stereo unspecified) | inactive
90 | c1ccc2c(c1)Sc1ccccc1N2CC1CN2CCC1CC2 (stereo unspecified) | inactive
91 | O=C(CSc1nc2ccccc2o1)Nc1ccc(N2CCOCC2)cc1 | inactive
92 | O=C1CC(c2ccccc2)n2nc(NC(=O)c3ccccc3)nc2N1 (stereo unspecified) | inactive
93 | CCN(c1ccc(OCC(=O)OCC(=O)Nc2ccc(F)c(F)c2F)cc1)S(=O)(=O)c1ccccc1 | inactive
94 | O=C(Cc1n[nH]c(=O)c2ccccc12)OCC(=O)c1ccc2c(c1)OCCO2 | inactive
95 | CC1CCN(C(c2cc3cc4c(cc3[nH]c2=O)OCO4)c2nnnn2CC2CCCO2)CC1 (stereo unspecified) | inactive
96 | COc1ccc(N(CC(=O)Nc2ccccc2SC)S(C)(=O)=O)cc1OC | inactive

Row | Compound | outcome
97 | Nc1cc(N)nc(SCc2cc(=O)oc3cc4c(cc23)CCC4)n1 | inactive
98 | Nc1nnc(Sc2ccc(Cl)cc2[N+](=O)[O-])s1 | inactive
99 | CCN(CC)S(=O)(=O)c1ccc2[nH]cc(C(=O)NCCc3ccccc3)c(=O)c2c1 | inactive
100 | O=C(CSc1nccc(=O)[nH]1)N1c2ccccc2CCc2ccccc21 | inactive
101 | O=C(CSc1nc(Nc2ccccc2)nc(N2CCOCC2)n1)Nc1ccc([N+](=O)[O-])cc1 | inactive
102 | Cc1cc(=O)oc(C)c1C(=O)NCc1cccnc1 | inactive
103 | COc1ccc(Cl)cc1Nc1nc(-c2sc(NC(=O)c3ccco3)nc2C)cs1 | inactive
104 | O=C(NNc1nc(-c2ccccc2)cs1)c1ccco1 | inactive
105 | Cc1cc(C)cc(OC(=O)CS(=O)c2ccc(C(F)(F)F)cc2[N+](=O)[O-])c1 (stereo unspecified) | inactive
106 | c1ccc2c(c1)[nH]c1c(N3CCCC3)ncnc12 | inactive
107 | O=C(CCCNS(=O)(=O)c1ccccc1)NCc1ccco1 | inactive
108 | O=Cc1cccn1Cc1ccccc1[N+](=O)[O-] | inactive
109 | CCN1CCN(c2oc(COc3ccc(Cl)cc3)nc2C#N)CC1 | inactive
110 | CCOC(=O)c1cnc2ccc(OCC)cc2c1N1CCN(c2ccccc2)CC1 | inactive
111 | COc1ccc2cc(C#N)c(NC(C)C)nc2c1 | inactive
112 | COc1cc(C2NC(=O)NC(c3ccccc3)=C2C(C)=O)ccc1OCC(=O)O (stereo unspecified) | inactive
113 | CC1CCCC(C)N1/N=C/c1c[nH]c2ccc(Br)cc12 (stereo unspecified) | inactive
114 | COc1cccc(N=Cc2c[nH][nH]c2=O)c1 | inactive
115 | O=C(OCc1ccccc1)Oc1cncc(C(=O)O)c1 | inactive
116 | COC(=O)c1ccc(C(=O)OC)c(NC(=O)COc2ccccc2OC)c1 | inactive
